Among the data in PubChem BioAssay (NCATS) are Potency and outcome values, retold here.

Results filed as inconclusive are left out. Some structures have more than one record in an assay (separate samples or runs), and their calls can disagree. Calls of active or inactive are those of the source. Calls follow the shape of the dose curve; as a rule, active = well fitted curve in the direction sought with a large enough effect; inconclusive = small, poorly fitted or top-dose-only effect, or another doubt; inactive = no such curve, though single readings can be large; an effect the other way counts as inactive or inconclusive.

Assay [1] deals with ATP-dependent 6-phosphofructokinase (Trypanosoma brucei brucei) (UniProt O15648). The assay can be described thus: qHTS Validation Assay to Find Inhibitors of T. brucei phosphofructokinase (AID 485368). Also: potency is read from the fitted curve at half-maximal effect. Put shortly:
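Enzyme reaction in triethanolamine buffer pH 8.0 with 5 mM MgCl2, 0.01% Tween20 and 0.1% BSA; PFK 1.25 nM, F6P 0.5 mM, ATP 0.1 mM, 45 min RT. ADP quantified by ADP-Glo.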
(In general: qHTS replaces the single test concentration by a dilution series.)

Assay [2] in a line: Quantitative high throughput screen for delayed death inhibitors of the malarial parasite plastid, 96 hour incubation (AID 488745). Also: nearly all actives have a fitted effect of over 70% in size. Also: potency is read from the fitted curve at half-maximal effect. Put shortly:
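P. falciparum carrying an integrated firefly luciferase reporter, grown in erythrocytes (2% hematocrit, 0.1% parasitemia final) in RPMI 1640/0.5% Albumax, was exposed to compound for 96 h (two generations) at 37 C, 5% CO2. Luminescence decrease indicated growth inhibition.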

The nature of assay [3]: Quantitative high throughput screen for delayed death inhibitors of the malarial parasite plastid, 48 hour incubation (AID 488752). Also: nearly all actives have a fitted effect of over 65% in size. Also: potency is read from the fitted curve at half-maximal effect. An outline of the steps: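 Erythrocytes infected with P. falciparum carrying an integrated firefly luciferase reporter (2% hematocrit, 0.1% parasitemia final) were exposed to compounds in RPMI 1640/0.5% Albumax for 48 h at 37 C, 5% CO2. Growth inhibition was scored as reduced luminescence.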

Assay [4] addresses Thioredoxin reductase 1, cytoplasmic (Rattus norvegicus) (UniProt O89049). The assay can be described thus: qHTS Assay for Inhibitors of Mammalian Selenoprotein Thioredoxin Reductase 1 (TrxR1) (AID 488773). Also: nearly all actives have a fitted effect of over 40% in size. Also: potency is read from the fitted curve at half-maximal effect. The note with it: Potency: inhibition. An outline of the steps: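 Steps: enzyme (90 nM) plus NADPH (400 uM final), 5 min at ~22 deg C; compound added, 15 min; selenite (400 uM final) added; fluorescence followed for 8 min. Concentration-response curves derived from the normalized delta values.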

The target in assay [5] is Flap endonuclease 1 (Homo sapiens) (UniProt P39748). The assay can be described thus: qHTS Validation Assay for the Inhibitors of Human Flap endonuclease 1 (FEN1) (AID 488816). Put shortly:
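Readings taken at 0 and 15 min after starting the reaction with 50 nM (final) substrate supplied the signal. Compounds had first sat with 10 nM FEN1 reagent for 15 min at room temperature. Values come from Hill-equation concentration-response fits.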

Assay [6] concerns the target M-phase phosphoprotein 8 (Homo sapiens) (UniProt Q99549). The assay can be described thus: qHTS Validation Assay for Inhibitors for MPP8 Chromodomain Interactions with Methylated Histone Tails (AID 488949). Also: nearly all actives have a fitted effect of over 55% in size. Also: potency is read from the fitted curve at half-maximal effect. Put shortly:
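MPP8 (50 nM) was pre-bound to 50 nM biotinylated H3(1-18)K9me3 peptide in PBS pH 7.4 with 0.01% Tween-20. Compounds were then added for 30 min at room temperature, and complex disruption was read by AlphaScreen with streptavidin donor and nickel-chelate acceptor beads.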

For assay [7], the target named is Methanococcus maripaludis chaperonin (MmCpn) (UniProt Q6LX38). Put plainly: High-Throughput Screening for Modulators of Cytosolic Chaperonin Activity: MmCpn Primary Screen (AID 488978).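 Also: 50 nM MmCpn enzyme hydrolysing 30 µM ATP at 37 °C.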 Put shortly: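 MmCpn at 50 nM final was preincubated 5 min at RT with compound. ATP was then added at 30 uM final for 10 min at 37 C. ADP formed was detected by Transcreener HTRF (665/590 nm).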

Assay [8] concerns the target Transient receptor potential cation channel subfamily V member 1 (Homo sapiens) (UniProt Q8NER1). Put plainly: HTS Assay for Compounds that Act as Enhancers of the Vanilloid Receptor 1 (AID 488979). Put shortly: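 Calcium influx kinetics via Fluo-8 (480/520 nm) in TRPV1-expressing cells, 2000/well cultured overnight at 35.5C. Compound-alone read 3 min (agonist phase), followed by EC20 capsaicin challenge for 2 min (enhancer phase).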

The target of assay [9] is Thioredoxin reductase 1, cytoplasmic (Rattus norvegicus) (UniProt O89049). Put plainly: qHTS Assay for Substrates of Mammalian Selenoprotein Thioredoxin Reductase 1 (TrxR1) (AID 488772).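 Also: NADPH fluorescence in the first read after selenite addition and not the 8 min delta; series mostly up to about 57 µM; a drop in NADPH fluorescence below the no-compound background marks a TrxR1 substrate.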 An outline of the steps:
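Quantitative HTS in Tris-HCl buffer at pH 7.5 with EDTA and Tween-20, using rat TrxR1, 400 uM NADPH and 400 uM selenite (final). A fall in initial NADPH fluorescence relative to background marked substrate behaviour.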

Assay [10] has as its target Chromobox protein homolog 1 (Homo sapiens) (UniProt P83916). Put plainly: qHTS Validation Assay for Inhibitors of HP1-beta Chromodomain Interactions with Methylated Histone Tails (AID 488953). Also: nearly all actives have a fitted effect of over 50% in size. Also: potency is read from the fitted curve at half-maximal effect. An outline of the steps: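 HP1-beta (50 nM) was preincubated 30 min at room temperature with biotinylated H3(1-18)K9me3 peptide (50 nM) in PBS pH 7.4, 0.01% Tween-20, then with compounds 30 min. AlphaScreen signal was read after streptavidin donor/nickel chelate acceptor beads (10 ug/mL final).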

Chain of Flap endonuclease 1 (Homo sapiens) (P39748 whole entry, looked up): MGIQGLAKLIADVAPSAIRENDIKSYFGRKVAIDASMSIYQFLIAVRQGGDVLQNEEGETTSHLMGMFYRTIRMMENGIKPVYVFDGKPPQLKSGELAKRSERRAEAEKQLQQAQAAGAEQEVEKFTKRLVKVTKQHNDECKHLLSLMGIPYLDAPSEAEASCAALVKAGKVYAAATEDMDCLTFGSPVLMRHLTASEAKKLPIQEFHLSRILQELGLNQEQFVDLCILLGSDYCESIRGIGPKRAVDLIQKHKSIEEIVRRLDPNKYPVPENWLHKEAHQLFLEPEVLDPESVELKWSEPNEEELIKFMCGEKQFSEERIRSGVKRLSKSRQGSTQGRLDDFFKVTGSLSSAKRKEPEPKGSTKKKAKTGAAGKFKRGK
Chain of Thioredoxin reductase 1, cytoplasmic (Rattus norvegicus) (O89049 whole entry, looked up): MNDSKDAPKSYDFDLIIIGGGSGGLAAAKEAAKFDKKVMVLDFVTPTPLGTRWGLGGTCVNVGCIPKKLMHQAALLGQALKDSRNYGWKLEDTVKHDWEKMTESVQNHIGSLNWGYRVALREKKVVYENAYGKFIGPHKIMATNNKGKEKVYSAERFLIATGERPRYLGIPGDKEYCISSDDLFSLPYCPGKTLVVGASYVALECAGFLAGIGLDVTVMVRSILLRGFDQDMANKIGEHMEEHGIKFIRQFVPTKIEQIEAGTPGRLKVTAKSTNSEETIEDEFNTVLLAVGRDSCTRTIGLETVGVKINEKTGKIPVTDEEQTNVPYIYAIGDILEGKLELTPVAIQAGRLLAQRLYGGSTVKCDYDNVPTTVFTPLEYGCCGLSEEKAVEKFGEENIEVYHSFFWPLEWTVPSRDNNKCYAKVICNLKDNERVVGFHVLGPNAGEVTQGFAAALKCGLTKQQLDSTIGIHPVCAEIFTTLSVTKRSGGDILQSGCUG
Chain of ATP-dependent 6-phosphofructokinase (Trypanosoma brucei brucei) (O15648 whole entry, looked up): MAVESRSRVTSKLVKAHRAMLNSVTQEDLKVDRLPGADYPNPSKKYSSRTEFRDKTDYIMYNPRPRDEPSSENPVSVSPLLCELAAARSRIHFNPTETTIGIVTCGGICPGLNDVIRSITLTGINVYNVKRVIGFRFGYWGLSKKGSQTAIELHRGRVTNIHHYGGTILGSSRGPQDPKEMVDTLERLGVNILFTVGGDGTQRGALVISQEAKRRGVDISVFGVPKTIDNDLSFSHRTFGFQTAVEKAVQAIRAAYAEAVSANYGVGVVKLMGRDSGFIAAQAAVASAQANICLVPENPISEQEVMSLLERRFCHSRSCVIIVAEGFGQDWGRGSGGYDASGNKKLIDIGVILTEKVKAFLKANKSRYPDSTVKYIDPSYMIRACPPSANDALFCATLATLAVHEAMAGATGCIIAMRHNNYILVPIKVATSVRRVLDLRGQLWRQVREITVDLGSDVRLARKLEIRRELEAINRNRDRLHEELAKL
Chain of Chromobox protein homolog 1 (Homo sapiens) (P83916 whole entry, looked up): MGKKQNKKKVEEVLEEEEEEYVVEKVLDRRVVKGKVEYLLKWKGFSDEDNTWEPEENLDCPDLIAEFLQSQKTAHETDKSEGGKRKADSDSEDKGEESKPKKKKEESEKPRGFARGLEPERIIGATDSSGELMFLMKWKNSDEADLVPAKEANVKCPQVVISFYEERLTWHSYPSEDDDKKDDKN
Chain of Transient receptor potential cation channel subfamily V member 1 (Homo sapiens) (Q8NER1 whole entry, looked up): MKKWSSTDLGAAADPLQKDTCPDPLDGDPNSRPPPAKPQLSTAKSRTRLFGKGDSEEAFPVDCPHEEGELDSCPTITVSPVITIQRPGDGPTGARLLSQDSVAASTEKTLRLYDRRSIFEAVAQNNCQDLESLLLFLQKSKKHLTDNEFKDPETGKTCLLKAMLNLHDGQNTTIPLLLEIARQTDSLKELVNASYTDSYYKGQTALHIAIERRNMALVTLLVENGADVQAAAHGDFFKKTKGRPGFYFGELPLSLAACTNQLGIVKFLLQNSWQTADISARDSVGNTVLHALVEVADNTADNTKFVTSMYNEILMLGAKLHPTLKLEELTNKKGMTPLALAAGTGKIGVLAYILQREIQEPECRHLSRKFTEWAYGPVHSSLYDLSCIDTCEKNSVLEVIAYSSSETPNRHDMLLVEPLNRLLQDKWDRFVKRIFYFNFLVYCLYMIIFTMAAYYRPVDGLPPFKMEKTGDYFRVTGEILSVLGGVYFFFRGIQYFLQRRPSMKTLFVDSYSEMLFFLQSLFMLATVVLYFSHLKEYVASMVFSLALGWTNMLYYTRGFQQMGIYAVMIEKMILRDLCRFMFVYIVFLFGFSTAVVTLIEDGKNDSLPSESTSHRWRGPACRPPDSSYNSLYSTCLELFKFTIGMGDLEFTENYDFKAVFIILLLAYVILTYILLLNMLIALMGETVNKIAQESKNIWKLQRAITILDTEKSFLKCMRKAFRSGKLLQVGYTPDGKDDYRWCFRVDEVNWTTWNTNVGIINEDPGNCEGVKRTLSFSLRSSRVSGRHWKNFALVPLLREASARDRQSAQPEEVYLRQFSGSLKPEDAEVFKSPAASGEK
Chain of M-phase phosphoprotein 8 (Homo sapiens) (Q99549 whole entry, looked up): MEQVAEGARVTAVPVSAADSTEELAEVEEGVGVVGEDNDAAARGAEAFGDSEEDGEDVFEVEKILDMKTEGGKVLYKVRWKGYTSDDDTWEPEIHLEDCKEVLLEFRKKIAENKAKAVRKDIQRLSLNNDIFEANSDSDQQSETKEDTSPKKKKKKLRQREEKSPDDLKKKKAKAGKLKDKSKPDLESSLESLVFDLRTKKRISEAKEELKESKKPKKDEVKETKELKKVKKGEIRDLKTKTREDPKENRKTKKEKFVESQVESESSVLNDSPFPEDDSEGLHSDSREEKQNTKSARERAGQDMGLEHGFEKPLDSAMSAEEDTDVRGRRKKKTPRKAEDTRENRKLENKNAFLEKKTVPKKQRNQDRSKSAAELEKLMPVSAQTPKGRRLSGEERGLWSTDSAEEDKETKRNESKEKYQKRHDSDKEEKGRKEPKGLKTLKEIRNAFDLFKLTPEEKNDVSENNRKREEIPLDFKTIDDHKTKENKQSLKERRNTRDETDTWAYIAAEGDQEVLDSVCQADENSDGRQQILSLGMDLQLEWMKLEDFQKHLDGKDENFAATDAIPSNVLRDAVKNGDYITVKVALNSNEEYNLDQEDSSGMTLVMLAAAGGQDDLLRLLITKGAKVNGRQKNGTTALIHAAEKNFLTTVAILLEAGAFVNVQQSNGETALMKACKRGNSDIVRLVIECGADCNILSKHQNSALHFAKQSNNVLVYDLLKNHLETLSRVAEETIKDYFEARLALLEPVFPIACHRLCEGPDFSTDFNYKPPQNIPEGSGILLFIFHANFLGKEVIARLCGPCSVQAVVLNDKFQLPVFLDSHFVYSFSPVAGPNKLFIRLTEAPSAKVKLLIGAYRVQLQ
Chain of Methanococcus maripaludis chaperonin (MmCpn) (Q6LX38 1-543): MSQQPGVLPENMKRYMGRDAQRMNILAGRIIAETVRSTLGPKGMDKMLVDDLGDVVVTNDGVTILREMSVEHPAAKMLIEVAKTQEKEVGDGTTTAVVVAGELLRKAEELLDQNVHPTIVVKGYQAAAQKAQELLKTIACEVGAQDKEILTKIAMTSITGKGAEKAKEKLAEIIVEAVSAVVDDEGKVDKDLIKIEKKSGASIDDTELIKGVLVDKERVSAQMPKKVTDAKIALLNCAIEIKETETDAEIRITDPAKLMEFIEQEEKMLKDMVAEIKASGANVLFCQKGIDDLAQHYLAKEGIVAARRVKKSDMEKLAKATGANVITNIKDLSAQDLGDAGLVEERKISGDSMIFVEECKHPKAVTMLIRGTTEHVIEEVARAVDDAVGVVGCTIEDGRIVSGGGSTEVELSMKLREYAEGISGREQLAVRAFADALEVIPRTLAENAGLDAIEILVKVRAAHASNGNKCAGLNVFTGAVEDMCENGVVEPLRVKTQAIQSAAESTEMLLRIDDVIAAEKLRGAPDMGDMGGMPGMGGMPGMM

With `NCCSSCCN`, the Potency result in assay [1], in assay [2], in assay [3], in assay [4] and in [5] was “inactive” in each case. Besides, the Potency in [6] was 79.4 µM (active) and inactive. In addition, the compound was called inactive in [7] and in assay [8].
Consider `CC(COc1ccc(/C=C/c2ccccc2)cc1)[N+](C)(C)C` (stereo unspecified), for which the Potency result in assay [1], in [9], in assay [4], in [5] and in assay [6] was “inactive” each time. Further, the Potency in assay [2] is 2.08 µM (active); in [3], 3.29 µM (active). Further, the outcome in assay [7] and in assay [8] was inactive.
As to `Clc1ccc(N2CCN(Cc3c[nH]c4ncccc34)CC2)cc1`, the Potency result in [1], in [2], in [3], in assay [9], in [4] and in assay [5] was “inactive” throughout. Besides, the Potency entry in [6] was “inactive”. Further, the compound was classed as inactive in assay [7] and in assay [8].
Turning to `O=C(O)c1cc(=O)c2c(Cl)cc(Cl)cc2[nH]1`, the Potency entry in [1], in assay [2], in assay [3], in assay [9], in [5] and in [10] was “inactive” each time. For the same compound, the compound was called inactive in assay [7] and in [8].
As to `CCN1/C(=C/C(C)=O)Sc2ccc(OC)cc21`, the Potency result in [1], in assay [2], in [3], in [4] and in assay [6] was “inactive” each time. Besides, the compound was called inactive in [7] and in assay [8].
Consider `C[C@@H](CN1CCC(Cc2ccccc2)CC1)[C@@H](O)c1ccc(O)cc1`, for which the Potency result in assay [1], in [2], in assay [9], in assay [4], in [5] and in assay [6] was “inactive” each time. Further, the Potency result in [10] is “inactive”. Also, the compound was called inactive in assay [7] and in assay [8].
For `CCCCN1CCC(n2c(=O)[nH]c3ccccc32)CC1`, the Potency entry in assay [1], in assay [2], in [3], in assay [9], in [4] and in assay [5] was “inactive” throughout. In addition, the Potency result in [6] was “inactive”. Also, the compound was classed as inactive in assay [7] and in [8].
As for `Cc1ccc(C(=O)O[C@H](C(=O)O)[C@@H](OC(=O)c2ccc(C)cc2)C(=O)O)cc1` (tested in a mixture with another compound), the Potency entry in [1], in assay [2], in [3], in assay [9], in assay [4] and in [6] was “inactive” each time. The Potency entry in [10] is “inactive”. Besides, the outcome in assay [7] and in assay [8] was inactive.
For `NC(=O)C(=O)O`, the Potency entry in assay [1], in assay [2], in assay [3], in assay [9], in assay [4] and in [5] was “inactive” in each case. In assay [6], the Potency entry was “inactive”. Besides, the compound was called inactive in assay [7] and in assay [8].
Consider `N#C/C(=C\c1ccc(O)c(O)c1)C(=O)NCc1ccccc1`, for which the Potency in assay [1] is 13.5 µM (active); in [10], 10 µM (active). The Potency entry in [2], in assay [9] and in assay [5] was “inactive” throughout. In addition, the outcome in assay [7] and in assay [8] was inactive.
`S=C(S)OC1CC2CC1C1CCCC21` (stereo unspecified): the Potency result in assay [1], in assay [2], in assay [3], in assay [9], in [4] and in assay [5] was “inactive” each time. Further, the compound was classed as inactive in assay [7] and in [8].
With `O=C1NC(O)=NC1(c1ccccc1)c1ccccc1`, the Potency result in assay [1], in [2], in assay [3], in assay [9], in assay [4] and in assay [5] was “inactive” each time. Moreover, the Potency result in [10] was “inactive”. Also, the outcome in assay [7] and in [8] was inactive.
For the compound `O=C(O)[C@@H]1C[C@H](C(=O)O)N1`, the Potency entry in assay [1], in assay [2], in [3], in assay [9], in [4] and in [5] was “inactive” in each case. The Potency entry in [6] and in [10] was “inactive” each time. In addition, the outcome in assay [7] and in assay [8] was inactive.
Consider `N[C@@H](CC(=O)O)C(=O)O`, for which the Potency entry in assay [1], in [2], in assay [3], in assay [9], in [4] and in assay [5] was “inactive” in each case. Also, the Potency entry in assay [6] and in [10] was “inactive” in each case. Moreover, the call in assay [7] and in [8] was inactive.
Take `O=Nc1ccc2oc(=O)ccc2c1`: the Potency is 19 µM (active) in assay [1] and 39.8 µM (active) in assay [10]. The Potency result in assay [2], in assay [3], in assay [9] and in [5] was “inactive” in each case. Also, the outcome in assay [7] and in [8] was inactive.
Regarding `C#CCN1C(C)=C(C(=O)OC)C(c2cccc([N+](=O)[O-])c2)C(C(=O)OCC)=C1C` (stereo unspecified), the Potency result in assay [1], in [4] and in assay [5] was “inactive” in each case. The Potency in assay [2] was 8.28 µM (active); in assay [3], 11.7 µM (active). Further, the result in assay [7] and in [8] was inactive.
For `CC[C@@H](C)[C@H]1O[C@]2(CC[C@H]1C)C[C@@H]1C[C@@H](CC=C(C)[C@@H](O[C@H]3C[C@H](OC)[C@@H](O[C@H]4C[C@H](OC)[C@@H](O)[C@H](C)O4)[C@H](C)O3)[C@@H](C)C=CC=C3CO[C@@H]4[C@H](O)C(C)=C[C@@H](C(=O)O1)[C@]34O)O2`, the Potency entry in [1], in [4], in assay [5], in assay [6] and in [10] was “inactive” throughout. For the same compound, the compound was classed as inactive in assay [7].
For `C[N+]1(C)CCC(OC(=O)C(c2ccccc2)c2ccccc2)CC1`, the Potency entry in assay [1], in assay [9], in assay [4] and in assay [10] was “inactive” throughout. Also, in [7], the compound was called inactive.
`NS(=O)(=O)C#Cc1ccccc1`: the Potency entry in assay [1], in [9], in assay [5], in assay [6] and in assay [10] was “inactive” each time. Moreover, the Potency in assay [4] is 4.74 µM (active). Also, the compound was called inactive in [7].
With `O=C(Nc1ccccc1)c1cc([N+](=O)[O-])ccc1Cl`, the Potency entry in [1], in assay [9], in [4], in assay [5] and in [6] was “inactive” in each case. Further, the result in assay [7] and in [8] was inactive.
Turning to `CN1C2CC(OC(=O)[C@H](CO)c3ccccc3)CC1C1OC12` (stereo partly specified), the Potency entry in [1] and in assay [4] was “inactive” in each case. In addition, the outcome in assay [7] was inactive.
Regarding `O=C(CCCCCN1CCN(c2ccccc2-c2ccccc2)CC1)NC1CCCc2ccccc21` (stereo unspecified), the Potency entry in assay [1], in assay [9], in assay [4] and in assay [5] was “inactive” throughout. Also, the outcome in assay [7] was inactive.
For `NC(=S)NCCC[C@H](N)C(=O)O`, the Potency in [1] is 19 µM (active). For the same compound, the Potency result in [9], in assay [4] and in assay [6] was “inactive” throughout. The call in [7] was inactive.
In the case of `C[N+](C)(C)CCOP(=O)(O)OP(=O)([O-])OC[C@H]1O[C@@H](n2ccc(N)nc2=O)[C@H](O)[C@@H]1O`, the Potency result in assay [1], in assay [9], in assay [4], in [5], in assay [6] and in assay [10] was “inactive” each time. Further, the compound was called inactive in assay [7].
